Source: PubChem BioAssay (The Scripps Research Institute Molecular Screening Center)
FBW7 act: human FBW7 E3 ligase activation, primary screen. normalized activity (activation), % at 26.1 µM. 650,000 tested, 0.13% active. AlphaScreen FBW7–phospho-cyclin E peptide binding, activator screen; in the data active = normalized activity above about 1.9%;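 also: purified mutant Fbw7 with reduced substrate affinity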
MITF primary: blocks human microphthalmia-associated transcription factor | AlphaScreen MITF homodimerization, bead proximity signal | O75030 | inhibition, % at 2.6 µM | 650,000 tested, 0.91% active; in the data active = inhibition above about 50%;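 also: 0% = vehicle wells with protein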
Target sequence (O75030 whole entry, looked up): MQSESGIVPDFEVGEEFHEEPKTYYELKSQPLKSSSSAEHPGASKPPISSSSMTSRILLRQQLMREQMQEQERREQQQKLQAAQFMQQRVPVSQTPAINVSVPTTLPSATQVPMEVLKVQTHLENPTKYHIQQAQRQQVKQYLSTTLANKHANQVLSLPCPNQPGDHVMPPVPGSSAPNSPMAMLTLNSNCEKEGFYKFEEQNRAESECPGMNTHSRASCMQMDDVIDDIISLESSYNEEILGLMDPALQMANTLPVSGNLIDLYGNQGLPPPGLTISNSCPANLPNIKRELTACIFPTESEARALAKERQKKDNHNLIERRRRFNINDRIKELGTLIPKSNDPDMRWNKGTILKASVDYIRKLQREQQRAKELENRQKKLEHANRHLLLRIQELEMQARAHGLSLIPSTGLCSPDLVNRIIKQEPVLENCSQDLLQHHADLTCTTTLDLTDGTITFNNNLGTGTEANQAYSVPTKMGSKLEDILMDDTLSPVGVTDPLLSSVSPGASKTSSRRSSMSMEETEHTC
TEAD-YAP block: TEAD-YAP interaction inhibition; HEK-TIYL cells, TEAD-Gal4/YAP UAS-luciferase luminescence; inhibition, % at 9.12 µM; 640,000 tested, 1.4% active; AID 1259422; in the data active = inhibition above about 32%;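 also: 0% = median of test compound wells and 100% = reference inhibitor wells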
GPR151 ag: human GPR151 activation | PathHunter beta-arrestin GPR151 cells, luminescence | activation, % at 11.2 µM | 650,000 tested, 1% active; in the data active = activation above about 4.9%;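 also: 0% = median of compound wells and 100% = cells with positive control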
* = called active by the depositor; ! = not confirmed by another sample. Only some compounds are listed: those with a hit (about 3.5% of all), similar ones and a draw of the others.

What do the screens show for `COc1cc2cc(C#N)c(SCC(=O)Nc3cc(C)on3)nc2cc1OC`?
FBW7 act: 2.4*; MITF primary: 31; TEAD-YAP block: -10; GPR151 ag: -1

What do the screens show for `COc1cc(N2CCOCC2)ccc1Nc1cc(NCc2ccccc2)c(C(F)(F)F)cn1`?
FBW7 act: 0; MITF primary: 10; TEAD-YAP block: -1; GPR151 ag: -1

Results for N#Cc1cc2c(nc1SCC(=O)N1CCOCC1)CCCCC2 ?
FBW7 act: 0; MITF primary: -5; TEAD-YAP block: 83*; GPR151 ag: 0

What do the screens show for `COC(=O)c1cccc(N2C(=O)C3C4C=CC(C4=C(c4ccccc4)c4ccccc4)C3C2=O)c1` (configuration not stated)?
FBW7 act: 0; MITF primary: -6; TEAD-YAP block: -6; GPR151 ag: -1

What do the screens show for `C=CCNC(=O)N1CCc2nc(-c3ccc(OC)cc3C)c3c(c2C1)CO[C@@H](c1ccccc1)C3`?
FBW7 act: 0; MITF primary: 2; GPR151 ag: 1

Results for Cc1ccc2c(c1)C=C/C(=C\c1cccc[n+]1C)N2C ?
FBW7 act: 0; MITF primary: 12; TEAD-YAP block: 84*; GPR151 ag: 1

Results for CCOC(=O)c1c(N)sc(C)c1-c1cccc(Cl)c1 ?
FBW7 act: 0; MITF primary: 2; TEAD-YAP block: 2; GPR151 ag: 0

Results for COc1ccc(OC)c(/C=C2\SC(=Nc3ccccc3)NC2=O)c1 ?
FBW7 act: 0; MITF primary: 6; TEAD-YAP block: 8; GPR151 ag: 0

How did CC(=NCCCN1CCOCC1)c1c(C)[nH]n(-c2nc3ccccc3s2)c1=O do in these assays?
FBW7 act: -2; MITF primary: 0; TEAD-YAP block: 33*!; GPR151 ag: -8

Results for COc1cccc(OCc2nc3ccc(-c4ccnc(N)n4)cc3[nH]2)c1 ?
FBW7 act: 0; MITF primary: 4; TEAD-YAP block: 50*; GPR151 ag: 0

Results for CCN(CC(=O)Nc1ccc(OC)cc1)CC(=O)NC(C)(C)C ?
FBW7 act: 0; MITF primary: 9; TEAD-YAP block: -2; GPR151 ag: -1

How did CN(C)c1ccc(CN2CCN(Cc3ccc4c(c3)OCO4)CC2)cc1 do in these assays?
FBW7 act: 0; MITF primary: 53*; TEAD-YAP block: -5; GPR151 ag: -1

How did COc1ccc(C(=O)NC(c2ccco2)c2cc(Cl)c3cccnc3c2O)cc1 (configuration not stated) do in these assays?
FBW7 act: 0; MITF primary: 11; TEAD-YAP block: 1; GPR151 ag: -1

How did O=C(Nc1noc2ccccc12)c1ccc(F)cc1 do in these assays?
FBW7 act: 0; MITF primary: -7; TEAD-YAP block: 44*; GPR151 ag: -12

How did O=C(NNc1ncnc2c1cnn2-c1ccc(F)cc1)c1cccs1 do in these assays?
FBW7 act: 0; MITF primary: -15; TEAD-YAP block: 31; GPR151 ag: 2

How did CC(=NCc1ccco1)c1c(C)[nH]n(-c2nc3ccccc3s2)c1=O do in these assays?
FBW7 act: 0; MITF primary: 14; TEAD-YAP block: 41*!; GPR151 ag: -8

What do the screens show for `O=c1[nH]c(N/N=C/c2ccc(O)cc2O)nnc1Cc1ccccc1`?
FBW7 act: 0; MITF primary: 104*; TEAD-YAP block: 8; GPR151 ag: -1

How did Cc1cccc(-n2ncc3c(N4CCOCC4)ncnc32)c1 do in these assays?
FBW7 act: 0; MITF primary: -1; TEAD-YAP block: 93*; GPR151 ag: -7

How did NC(=O)c1ccc(Nc2nccc(-c3cccc(Nc4ccccc4)c3)n2)cc1Cl do in these assays?
FBW7 act: 0; MITF primary: -2; TEAD-YAP block: 36*; GPR151 ag: 0

How did NC(c1nc2ncc(-c3ccncc3)cc2[nH]1)c1ccc(F)cc1F (configuration not stated) do in these assays?
FBW7 act: 3.5*; MITF primary: 46; TEAD-YAP block: -11; GPR151 ag: -1

Results for COc1ccccc1NC(=O)Nc1c(SC)nsc1SC ?
FBW7 act: 0; MITF primary: 8; TEAD-YAP block: 37*; GPR151 ag: -1

Results for O=C1Nc2cc(C(=O)N3CCN(Cc4ccc5c(c4)OCO5)CC3)ccc2NC1CSCc1ccc(F)cc1 (configuration not stated) ?
FBW7 act: 0; MITF primary: 3; TEAD-YAP block: 48*; GPR151 ag: -1

Results for C=CCOc1ccc(-c2nn(-c3ccccc3)cc2/C=c2\sc3nc(-c4ccc(Br)cc4)nn3c2=O)cc1 ?
FBW7 act: 0; MITF primary: 0; TEAD-YAP block: 8; GPR151 ag: 1

Results for Cc1cc(=O)[nH]c(N/N=C/c2ccc(O)cc2O)n1 ?
FBW7 act: -1; MITF primary: 76*; TEAD-YAP block: 2; GPR151 ag: 1

How did Cc1cc(Nc2ccccc2F)nc2cccc(O)c12 do in these assays?
FBW7 act: 0; MITF primary: 2; TEAD-YAP block: 43*; GPR151 ag: 2

Results for O=C(NN=C1CCCC1)c1n[nH]c2c1CCCC2 ?
FBW7 act: 0; MITF primary: -1; TEAD-YAP block: 42*; GPR151 ag: 1

How did CCOc1ccccc1-c1cc(C(=O)N/N=C(/C)c2cccc(O)c2)[nH]n1 do in these assays?
FBW7 act: 1; MITF primary: 9; TEAD-YAP block: 52*; GPR151 ag: 0

How did CCOC(=O)c1ccc(Nc2c(N)c(=O)oc3ccccc23)cc1 do in these assays?
FBW7 act: 0; MITF primary: 3; TEAD-YAP block: 52*; GPR151 ag: 0

Results for C=CCOc1c(Cl)cc(/C=c2\sc3n(c2=O)C(c2ccc(OCC)cc2)C(C(=O)OCC)=C(C)N=3)cc1Cl (configuration not stated) ?
FBW7 act: 0; MITF primary: 7; TEAD-YAP block: -1; GPR151 ag: 0

How did CC(C(=O)N1CCN(Cc2ccco2)C[C@@H]1C(C)C)c1n[nH]c(=O)c2ccccc12 (some centres not stated) do in these assays?
FBW7 act: 0; MITF primary: 5; TEAD-YAP block: 10; GPR151 ag: 0

Results for CCOC(=O)c1cnc2c(C)c(Cl)ccc2c1Nc1cccc(C(=O)O)c1 ?
FBW7 act: 0; MITF primary: -3; TEAD-YAP block: 0; GPR151 ag: 0

Results for O=C(CC1S/C(=N/N=C2\CSC(=O)N2)NC1=O)Nc1ccc(Cl)cc1 (configuration not stated) ?
FBW7 act: 0; MITF primary: 49; TEAD-YAP block: 5; GPR151 ag: 1

How did O=C(CN1CCCC1)Nc1ccccc1N1CCOCC1 do in these assays?
FBW7 act: 0; MITF primary: 34; TEAD-YAP block: 0; GPR151 ag: -1

Results for O=C(NC1(C(F)(F)F)C(=O)OC2CCCC21)NS(=O)(=O)c1ccccc1Cl (configuration not stated) ?
FBW7 act: 0; MITF primary: 0; TEAD-YAP block: 4; GPR151 ag: 2
